Test results taken from paper PMC3218832.

Key:
Assay in all cases: protein binding microarray; high values mean tight binding
Settings in all cases: dsDNA, one strand shown
RELARELA (p65 homodimer) = RELARELA (p65 homodimer) (Homo sapiens, UniProt Q04206 1-307)
p50p50 homodimer = p50p50 homodimer (Homo sapiens, UniProt P19838 7-356)
p52p52 homodimer = biological target: T1, p52p52 homodimer (Homo sapiens, UniProt Q00653 4-332)
T1 sequence: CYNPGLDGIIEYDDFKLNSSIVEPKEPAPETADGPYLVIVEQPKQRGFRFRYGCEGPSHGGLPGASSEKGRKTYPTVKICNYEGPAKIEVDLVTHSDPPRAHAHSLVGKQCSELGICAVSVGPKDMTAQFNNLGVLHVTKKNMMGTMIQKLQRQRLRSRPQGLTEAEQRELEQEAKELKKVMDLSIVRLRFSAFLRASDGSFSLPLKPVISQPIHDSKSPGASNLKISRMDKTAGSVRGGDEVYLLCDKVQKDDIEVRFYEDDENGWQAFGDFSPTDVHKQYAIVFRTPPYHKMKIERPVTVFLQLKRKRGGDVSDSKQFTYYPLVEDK

[1] = biological target: RELA (p65) subunit of heterodimer;p50 subunit (Homo sapiens;Homo sapiens, UniProt Q04206;P19838 1-307;7-356)
[2] = biological target: RELA (p65) subunit of heterodimer;p52 subunit (Homo sapiens;Homo sapiens, UniProt Q04206;Q00653 1-307;4-332)
RELB subunit;p50 subunit = RELB subunit;p50 subunit (Homo sapiens;Homo sapiens, UniProt Q01201;P19838 120-401;7-356)
RELB subunit;p52 subunit = biological target: T2, RELB subunit;p52 subunit (Homo sapiens;Homo sapiens, UniProt Q01201;Q00653 120-401;4-332)
T2 sequence 1: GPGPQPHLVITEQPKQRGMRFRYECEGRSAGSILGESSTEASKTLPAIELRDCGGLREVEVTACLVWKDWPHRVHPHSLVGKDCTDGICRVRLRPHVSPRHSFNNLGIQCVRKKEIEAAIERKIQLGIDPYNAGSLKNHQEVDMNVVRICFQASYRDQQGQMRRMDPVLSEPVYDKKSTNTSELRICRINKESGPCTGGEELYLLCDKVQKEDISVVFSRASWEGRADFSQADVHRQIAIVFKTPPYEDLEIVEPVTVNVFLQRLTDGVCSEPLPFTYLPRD
T2 sequence 2: T1 sequence

[3] = biological target: C-Rel subunit;p50 subunit (Homo sapiens;Homo sapiens, UniProt Q04864;P19838 1-285;7-356)
[4] = biological target: T3, C-Rel subunit;p52 subunit (Homo sapiens;Homo sapiens, UniProt Q04864;Q00653 1-285;4-332)
T3 sequence 1: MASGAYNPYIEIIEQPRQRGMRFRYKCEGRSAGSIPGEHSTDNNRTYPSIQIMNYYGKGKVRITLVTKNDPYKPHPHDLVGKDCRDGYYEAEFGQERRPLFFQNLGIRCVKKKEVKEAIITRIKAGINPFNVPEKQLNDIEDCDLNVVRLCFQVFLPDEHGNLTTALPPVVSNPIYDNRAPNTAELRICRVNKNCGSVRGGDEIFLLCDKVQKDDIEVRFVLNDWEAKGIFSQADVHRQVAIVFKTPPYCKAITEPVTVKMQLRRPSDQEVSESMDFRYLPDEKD
T3 sequence 2: T1 sequence

RELARELA (p65 homodimer), sequence (Q04206 1-307): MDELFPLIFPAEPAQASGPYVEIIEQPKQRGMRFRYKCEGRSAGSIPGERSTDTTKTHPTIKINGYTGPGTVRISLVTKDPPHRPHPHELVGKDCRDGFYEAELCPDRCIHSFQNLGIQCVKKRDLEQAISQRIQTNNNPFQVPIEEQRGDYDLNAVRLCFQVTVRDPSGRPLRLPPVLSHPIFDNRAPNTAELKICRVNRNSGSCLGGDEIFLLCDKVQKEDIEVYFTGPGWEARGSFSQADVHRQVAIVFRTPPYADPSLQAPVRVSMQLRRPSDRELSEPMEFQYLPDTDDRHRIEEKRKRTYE
RELA (p65) subunit of heterodimer;p50 subunit, sequence (Q04206 1-307, chain 1 of 2): as the sequence (Q04206 1-307) above
RELA (p65) subunit of heterodimer;p50 subunit, sequence (P19838 7-356, chain 2 of 2): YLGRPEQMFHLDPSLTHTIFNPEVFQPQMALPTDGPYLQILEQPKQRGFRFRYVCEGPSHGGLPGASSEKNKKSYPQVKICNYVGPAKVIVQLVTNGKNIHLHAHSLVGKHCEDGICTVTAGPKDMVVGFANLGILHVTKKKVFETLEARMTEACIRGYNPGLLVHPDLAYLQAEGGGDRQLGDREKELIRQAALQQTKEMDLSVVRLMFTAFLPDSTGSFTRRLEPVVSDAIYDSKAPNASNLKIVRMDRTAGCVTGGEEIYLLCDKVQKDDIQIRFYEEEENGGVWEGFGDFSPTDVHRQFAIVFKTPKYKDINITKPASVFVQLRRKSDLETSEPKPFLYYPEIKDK
p50p50 homodimer, sequence (P19838 7-356): as the sequence (P19838 7-356, chain 2 of 2) above

Sequence | binding signal (RELARELA (p65 homodimer)) [z-score] | binding signal (p50p50 homodimer) [z-score] | binding signal (p52p52 homodimer) [z-score] | binding signal [1] [z-score] | binding signal [2] [z-score] | binding signal (RELB subunit;p50 subunit) [z-score] | binding signal (RELB subunit;p52 subunit) [z-score] | binding signal [3] [z-score] | binding signal [4] [z-score]
GGAATACTCCC | 0.714 | 0.226 | -0.025 | 0.507 | 0.124 | 0.0318 | -0.125 | 0.28 | 0.199
GAGTTGTTCCC | 0.34 | -0.415 | -0.231 | -0.188 | -0.206 | -0.327 | -0.463 | -0.00411 | -0.104
AAGAATGTCCC | 1.27 | 0.914 | 0.691 | 0.927 | 0.625 | 0.695 | 0.54 | 0.518 | 0.463
GAATAAGTCCC | 0.563 | 1.13 | 0.974 | 1.43 | 0.993 | 1.38 | 1.13 | 1.03 | 0.676
GAAGGAACCCT | -0.526 | -1.31 | -0.566 | -0.887 | -0.818 | -0.996 | -0.793 | -1.1 | -0.694
AAATTACTCCC | 0.447 | 0.204 | -0.0753 | 0.132 | -0.25 | 0.146 | -0.105 | 0.213 | -0.11
CAATGACCCCC | -0.602 | 0.342 | 0.0634 | 0.0857 | 0.113 | 0.27 | 0.286 | -0.0621 | -0.0557
GAAGTGGCCCC | -1.02 | -0.225 | -0.401 | -0.503 | -0.265 | -0.183 | -0.112 | -0.347 | -0.316
GAGGAGGCCCT | -1.17 | -1.07 | -0.602 | -1.02 | -0.973 | -0.68 | -0.644 | -1.36 | -0.766
AAAATCGCCCT | -0.445 | -0.836 | -0.395 | -0.458 | -0.504 | -0.55 | -0.442 | -0.504 | -0.384
AAGGTACTCCC | -0.19 | 0.76 | 0.735 | 0.376 | 0.386 | 0.54 | 0.302 | 0.206 | 0.449
AGAATAATCCT | -0.568 | -1.24 | -0.591 | -0.939 | -0.846 | -0.98 | -0.603 | -0.925 | -0.909
GGAATTACCCC | 2.91 | 0.961 | 1.76 | 1.92 | 2.08 | 1.18 | 1.85 | 1.44 | 2.35
AGATAGTTCCC | 0.521 | -0.317 | -0.177 | -0.261 | -0.107 | -0.129 | -0.286 | -0.0396 | -0.0868
CAGAATACCCT | 0 | 1.12 | 0.546 | 0.635 | 0.477 | 0.743 | 0.882 | 0.496 | 0.421
CAGTAGGTCCC | 0.28 | -0.303 | -0.0746 | -0.34 | -0.347 | 0.0687 | -0.117 | -0.43 | -0.438
AAATATCTCCC | 0.144 | 0.445 | 0.105 | 0.12 | -0.105 | 0.365 | 0.153 | -0.0256 | -0.0762
GAAGTACCCCC | 0.109 | 1.25 | 0.815 | 1.31 | 1.14 | 1.27 | 1.33 | 0.887 | 0.946
AGAGGAATCCC | 0.476 | 0.189 | 0.335 | 0.188 | 0.227 | 0.0745 | 0.269 | 0.405 | 0.416
GAATTATTCCC | 1.89 | 0.532 | 0.423 | 0.97 | 0.744 | 0.44 | 0.413 | 1.16 | 0.686
CGGAACACCCT | -0.222 | -0.182 | -0.238 | -0.453 | -0.316 | -0.373 | -0.287 | -0.444 | -0.317
CGGGGCATCCT | -0.458 | 0.212 | 0.516 | 0.0241 | 0.306 | 0.179 | 0.34 | 0.188 | 0.458
AGAGGAGCCCC | -0.573 | 0.291 | 0.0479 | -0.113 | -0.0242 | 0.0681 | 0.0342 | -0.0137 | -0.225
CAAAGTTTCCT | 0.729 | -0.548 | -0.572 | -0.313 | -0.494 | -0.737 | -0.489 | -0.0288 | -0.21
GGATTTCTCCT | 0.534 | -0.711 | -0.416 | -0.294 | -0.389 | -0.703 | -0.78 | -0.477 | -0.189
GAAATCGCCCC | 0.357 | 0.544 | 0.298 | 0.401 | 0.557 | 0.494 | 0.759 | 0.842 | 0.389
AGATTGGTCCT | -0.38 | -1.15 | -0.549 | -1.18 | -0.788 | -0.729 | -0.656 | -1.35 | -0.852
GAAAAGTCCCT | 1.43 | 1.36 | 2.5 | 2.07 | 1.79 | 2.67 | 2.22 | 1.59 | 2.16
CAAATAATCCT | -0.308 | -0.88 | -0.501 | -0.911 | -0.746 | -0.974 | -0.846 | -1.09 | -0.674
GAATTGTCCCC | 1.03 | 1.37 | 1.34 | 1.38 | 1.18 | 1.38 | 1.61 | 1.27 | 0.963
